# From the supplement of paper PMC4022240
# ± gives the standard deviation.
# T1: HaloTag-ATRX ADD domain (163-292)
# T1 chain: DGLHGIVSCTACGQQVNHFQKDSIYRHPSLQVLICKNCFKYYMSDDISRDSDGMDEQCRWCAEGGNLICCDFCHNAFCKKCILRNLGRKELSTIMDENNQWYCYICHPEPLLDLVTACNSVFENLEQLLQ
# Legend:
# Assay in all cases: peptide microarray binding signal (635 nm), min-max normalized on array (fraction of array maximum); higher = stronger binding
# Conditions in all cases: peptide region: H3 112-124
# [1] = target: T1, HaloTag-ATRX ADD domain (163-292)
# Summary of the method: (§1)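 An Axon GenePix 4000B scanned the arrays at 635 nm for signal and at 532 nm to catch misprints. Those arrays held histone 13-mer peptide–cellulose conjugates printed in triplicate on nitrocellulose with a Cy3 tracer, blocked overnight at 4°C and probed for 1 h at 4°C with biotin-labelled HaloTag reader fusions (10 nM to 1 μM) plus streptavidin-Alexa Fluor 647 or with rabbit histone antibodies (1:10,000 to 1:2,000) plus anti-rabbit Alexa 647. Each binding signal is a triplicate-spot mean intensity, scaled min-max within its library.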
# [2] = target: HaloTag-ING2 PHD (mouse Ing2 200-280)
# Summary of the method: as §1
# [3] = target: anti-H3K4me3 antibody ab8580
# Summary of the method: as §1
# [4] = target: anti-H3K9me3 antibody ab8898
# Summary of the method: as §1
# [5] = peptide modifications: H3K115ac H3R116me1, binder concentration: 1:2,000 dilution
# [6] = peptide modifications: H3K115ac H3R116me1, binder concentration: 1:10,000 dilution
# [7] = peptide modifications: H3K115me1 H3R116me1, binder concentration: 1:2,000 dilution
# [8] = peptide modifications: H3K115me1 H3R116me1, binder concentration: 1:10,000 dilution
# [9] = peptide modifications: H3K115ac H3K122me3, binder concentration: 1:2,000 dilution
# [10] = peptide modifications: H3K115ac H3K122me3, binder concentration: 1:10,000 dilution
# [11] = peptide modifications: H3K115me1 H3K122me3, binder concentration: 1:2,000 dilution
# [12] = peptide modifications: H3K115me1 H3K122me3, binder concentration: 1:10,000 dilution
# [13] = peptide modifications: H3K115ac H3R116cit, binder concentration: 1:2,000 dilution
# [14] = peptide modifications: H3K115ac H3R116cit, binder concentration: 1:10,000 dilution
binder,measurement,setting,value
IHAKRVTIMPKDI [H3 112-124 I H A Kac Rme V T I M P K D I],peptide microarray binding signal,"[1]; peptide modifications: H3K115ac H3R116me1, binder concentration: 50 nM",0.0108 ± 0.00025
same,peptide microarray binding signal,"[1]; peptide modifications: H3K115ac H3R116me1, binder concentration: 500 nM",0.0193 ± 0.00083
same,peptide microarray binding signal,"[2]; peptide modifications: H3K115ac H3R116me1, binder concentration: 10 nM",0.0322 ± 0.0019
same,peptide microarray binding signal,"[2]; peptide modifications: H3K115ac H3R116me1, binder concentration: 100 nM",0.0449 ± 0.0042
same,peptide microarray binding signal,[3]; [5],0.00519 ± 0.0005
same,peptide microarray binding signal,[3]; [6],0.00542 ± 0.00027
same,peptide microarray binding signal,[4]; [5],0.00293 ± 0.00034
same,peptide microarray binding signal,[4]; [6],0.00254 ± 3.9e-05
IHAKRVTIMPKDI [H3 112-124 I H A Kme Rme V T I M P K D I],peptide microarray binding signal,"[1]; peptide modifications: H3K115me1 H3R116me1, binder concentration: 50 nM",0.0108 ± 0.00023
same,peptide microarray binding signal,"[1]; peptide modifications: H3K115me1 H3R116me1, binder concentration: 500 nM",0.0356 ± 0.0019
same,peptide microarray binding signal,"[2]; peptide modifications: H3K115me1 H3R116me1, binder concentration: 10 nM",0.0466 ± 0.0022
same,peptide microarray binding signal,"[2]; peptide modifications: H3K115me1 H3R116me1, binder concentration: 100 nM",0.0304 ± 0.0046
same,peptide microarray binding signal,[3]; [7],0.00891 ± 0.0021
same,peptide microarray binding signal,[3]; [8],0.00593 ± 0.0011
same,peptide microarray binding signal,[4]; [7],0.00746 ± 0.0012
same,peptide microarray binding signal,[4]; [8],0.00646 ± 0.00037
IHAKRVTIMPKDI [H3 112-124 I H A Kac R V T I M P Kme3 D I],peptide microarray binding signal,"[1]; peptide modifications: H3K115ac H3K122me3, binder concentration: 50 nM",0.0118 ± 0.00049
same,peptide microarray binding signal,"[1]; peptide modifications: H3K115ac H3K122me3, binder concentration: 500 nM",0.027 ± 0.0019
same,peptide microarray binding signal,"[2]; peptide modifications: H3K115ac H3K122me3, binder concentration: 10 nM",0.04 ± 0.0046
same,peptide microarray binding signal,"[2]; peptide modifications: H3K115ac H3K122me3, binder concentration: 100 nM",0.0592 ± 0.018
same,peptide microarray binding signal,[3]; [9],0.00634 ± 0.00027
same,peptide microarray binding signal,[3]; [10],0.00679 ± 0.00065
same,peptide microarray binding signal,[4]; [9],0.0228 ± 0.0018
same,peptide microarray binding signal,[4]; [10],0.0104 ± 0.00089
IHAKRVTIMPKDI [H3 112-124 I H A Kme R V T I M P Kme3 D I],peptide microarray binding signal,"[1]; peptide modifications: H3K115me1 H3K122me3, binder concentration: 50 nM",0.00583 ± 0.00011
same,peptide microarray binding signal,"[1]; peptide modifications: H3K115me1 H3K122me3, binder concentration: 500 nM",0.0149 ± 0.00053
same,peptide microarray binding signal,"[2]; peptide modifications: H3K115me1 H3K122me3, binder concentration: 10 nM",0.0251 ± 0.0019
same,peptide microarray binding signal,"[2]; peptide modifications: H3K115me1 H3K122me3, binder concentration: 100 nM",0.0482 ± 0.004
same,peptide microarray binding signal,[3]; [11],0.00627 ± 0.0014
same,peptide microarray binding signal,[3]; [12],0.00548 ± 0.00038
same,peptide microarray binding signal,[4]; [11],0.0268 ± 0.0058
same,peptide microarray binding signal,[4]; [12],0.0121 ± 0.00038
IHAKRVTIMPKDI [H3 112-124 I H A Kac Rcit V T I M P K D I],peptide microarray binding signal,"[1]; peptide modifications: H3K115ac H3R116cit, binder concentration: 50 nM",0.00668 ± 0.00021
same,peptide microarray binding signal,"[1]; peptide modifications: H3K115ac H3R116cit, binder concentration: 500 nM",0.0105 ± 0.00017
same,peptide microarray binding signal,"[2]; peptide modifications: H3K115ac H3R116cit, binder concentration: 10 nM",0.0109 ± 0.00031
same,peptide microarray binding signal,"[2]; peptide modifications: H3K115ac H3R116cit, binder concentration: 100 nM",0.016 ± 0.00067
same,peptide microarray binding signal,[3]; [13],0.00179 ± 5.5e-05
same,peptide microarray binding signal,[3]; [14],0.00211 ± 3.4e-05
same,peptide microarray binding signal,[4]; [13],0.00154 ± 1.8e-05
same,peptide microarray binding signal,[4]; [14],0.00127 ± 1.3e-05
